Experimental data published in PubChem BioAssay AID488966 (Southern Research Specialized Biocontainment Screening …, 2010).
Screen size: about 340,000 compounds; about 55 (0.02%) were called active.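 The calls were made as follows: active = phage lysis inhibition, versus mean bacterial control, above a set limit; inconclusive = no clear call, values can overlap the other calls; inactive = the rest.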 These entries were drawn from the full list. Measured potencies and affinities stand elsewhere.

test: protection from phage-mediated lysis, alamar blue read-out – E. coli UTI89, K1F phage, bacterial capsule biogenesis inhibitors (AID 488966); details: 2 h; inhibition: at 100 µM, stronger effect = higher value unless noted; series mostly up to 300 µM;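 also: capsule biogenesis inhibitors block K1F phage lysis so surviving cells raise fluorescence; higher fluorescence means more inhibition of phage lysis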

inhibition, inactive:
CCCOc1ccc(C(=O)O)cc1 -0.2%
CCOc1ccc(C(=O)C(CCC(CN(C)C)C(=O)c2ccc(OCC)cc2)CN(C)C)cc1 (stereo not drawn) 0.87%
COC(=O)/C=C/C(=O)Nc1ccc(O)c(Cl)c1 -2.78%
CC(=O)NN=C1CCC(c2ccccc2)CC1 (stereo not drawn) 4.73%
CCN(CC)c1ccc(C(=O)Nc2cccc(F)c2)cc1 2.12%
CS(=O)(=O)N(CC(=O)NN=C1CCCCCC1)c1ccc(Oc2ccccc2)cc1 0.37%
O=C(O)CCC(=NNC(=O)c1cccc(S(=O)(=O)N2CCCCC2)c1)c1ccccc1 0.71% [at 50 µM, stronger effect = higher value]
O=C(Oc1coc(CSc2nnc(NC(=O)C3CC3)s2)cc1=O)c1ccccc1 4.85%
CCOc1cc(C2NC(=O)c3ccccc3O2)ccc1OC(C)C (stereo not drawn) 2.06%
O=C(NCc1cc([N+](=O)[O-])ccc1O)c1cccnc1Sc1ccc(Cl)cc1 7.97%
Cc1nc(N2CCN(C(=O)c3ccco3)CC2)c2oc3ccccc3c2n1 1.22%
COc1cccc(C2C3=C(CC(C)(C)CC3=O)Nc3cc4c(cc32)OCO4)c1 (stereo not drawn) 2.26%
O=C(NN=Cc1ccccc1O)C(O)(c1ccccc1)c1ccccc1 -1.49%
COc1ccc(NC(=O)Nc2cc(C(C)(C)C)on2)cc1OC 1.47% [at 50 µM, stronger effect = higher value]
Cc1noc(/C=C/c2ccccn2)c1[N+](=O)[O-] 0.12%
C/C(=N\NC(=O)C(O)c1ccccc1)c1ccc(Cl)cc1 (stereo not drawn) 0%
O=C(Nc1ccc(Cl)c(S(=O)(=O)N2CCOCC2)c1)[C@@H]1CCCN1C(=O)c1cccs1 0.43% [at 50 µM, stronger effect = higher value]
O=S(=O)(c1ccc(S(=O)(=O)N(Cc2ccco2)Cc2ccccc2Cl)cc1)N1CCCC1 0.31%
CN(C)CCN(C(=O)c1ccc2c(c1)OCCO2)c1nc2ccc(Cl)cc2s1 3.17% [at 50 µM, stronger effect = higher value]
COc1ccc(C(=O)OCC(=O)NC(C)CCc2ccccc2)cc1OC (stereo not drawn) -0.14%
O=c1[nH]c2ccccc2c2ccc(Cl)cc12 -0.77%
CCc1cc2cc(C)cc(C)c2nc1SCC(=O)Nc1cc(C)on1 0.23%
COc1cc(C2NC(=S)NC3=C2CCc2ccccc23)cc(OC)c1OC (stereo not drawn) 0.64% [at 50 µM, stronger effect = higher value]
